Screening data from PubChem BioAssay.
G9a inh – blocks human histone lysine methyltransferase G9a; Q96KQ7; G9a H3K9 monomethylation, AlphaScreen, 2 h; Potency, µM (doses to about 102 µM), for the others: top-dose activity, negative = inhibition, actives largely listed as inhibitors; 8.8% of 350,000 active; further: potency means the concentration at half of the fitted maximal effect; on the % scale 0 is the no-effect control and ±100 the full control effect; nearly all actives have a fitted effect of over 75% in size
Target sequence (Q96KQ7 913-1193 limits assumed): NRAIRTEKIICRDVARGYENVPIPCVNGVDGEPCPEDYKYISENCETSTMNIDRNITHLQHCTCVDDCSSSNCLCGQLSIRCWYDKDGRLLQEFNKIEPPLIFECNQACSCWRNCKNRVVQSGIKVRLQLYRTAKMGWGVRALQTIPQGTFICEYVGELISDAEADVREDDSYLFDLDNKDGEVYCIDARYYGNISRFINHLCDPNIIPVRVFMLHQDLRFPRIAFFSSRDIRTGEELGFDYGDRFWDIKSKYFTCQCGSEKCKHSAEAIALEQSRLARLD
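Readings reflect AlphaScreen signal from monomethyl-H3K9 antibody detection. HMT at 20 nM; substrate b-H3K9 500 nM; cofactor SAM 20 uM; 2 h RT reaction; compounds tested as titrations in qHTS with 15 min preincubation.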
JMJD2A Tudor inh – JMJD2A Tudor domain (human) inhibition; O75164; Potency, µM (highest dose often 114 µM), inactives show top-dose activity change, negative = inhibition, hits mostly inhibitors; AlphaScreen JMJD2A-Tudor / H3K4me3 peptide binding; 4.4% of 390,000 active; further: potency means the concentration at half of the fitted maximal effect; on the % scale 0 is the no-effect control and ±100 the full control effect; nearly all actives have a fitted effect of over 50% in size
BAZ2B inh – inhibitors of human BAZ2B bromodomain | Q9UIF8 | AID 504333 | 4.4% of 360,000 active | AlphaScreen BAZ2B-H3K14Ac peptide displacement | Potency, µM (highest dose often 114 µM), for the others: top-dose activity change, negative = inhibition, usual class: inhibitors; further: potency means the concentration at half of the fitted maximal effect; on the % scale 0 is the no-effect control and ±100 the full control effect; nearly all actives have a fitted effect of over 60% in size
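Compounds, titrated to a top concentration of 110 uM, were incubated 30 min at room temperature with preformed BAZ2B/acetyl-K14 H3 peptide complex (50 nM each). Proximity signal was measured by AlphaScreen after 20 min with beads.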
HP1b binding inh – HP1-beta chromodomain-methylated histone interaction inhibition | AID 540317 | 0.56% of 390,000 active | AlphaScreen HP1-beta / biotin-H3K9me3 peptide binding | P83916 | Potency, µM (titrated, usually from 114 µM), for the others: at the top dose activity change, negative = inhibition, actives largely listed as inhibitors; further: potency means the concentration at half of the fitted maximal effect; nearly all actives have a fitted effect of over 70% in size
Target sequence (P83916 whole entry, looked up): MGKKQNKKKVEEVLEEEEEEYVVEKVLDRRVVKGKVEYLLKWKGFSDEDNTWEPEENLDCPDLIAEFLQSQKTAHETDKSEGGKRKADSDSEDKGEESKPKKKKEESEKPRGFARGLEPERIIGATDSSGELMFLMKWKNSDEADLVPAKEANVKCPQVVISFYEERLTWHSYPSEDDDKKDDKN
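AlphaScreen: HP1-beta (50 nM) preformed 30 min with biotin-H3(1-18)K9me3 peptide (50 nM) in PBS pH 7.4, 0.01% Tween-20. Compound added for 30 min at RT, then streptavidin donor/nickel chelate acceptor beads (10 ug/mL) for 30 min.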
L3MBTL1 inh – inhibitors of human L3MBTL1; Potency, µM (top dose mostly 57.1 µM), without a hit: at the highest dose activity, negative = inhibition, most hits filed as inhibitors; 0.66% of 230,000 active; Q9Y468; AlphaScreen L3MBTL1–H3K9me1 peptide binding; further: potency means the concentration at half of the fitted maximal effect; on the % scale 0 is the no-effect control and ±100 the full control effect; nearly all actives have a fitted effect of over 60% in size
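Displacement of a biotinylated histone H3(1-15) peptide monomethylated at Lys9 (75 nM) from L3MBTL1 (50 nM) was measured by AlphaScreen after a 30 min room-temperature compound incubation; cefsulodin titration served as intraplate control.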
PI5P4K alpha inh – inhibitors of human PI5P4K alpha | AID 652105 | PI5P4Kalpha enzyme, ADP-Glo luminescence, 60 min; active compounds read low | max response, % | 1.2% of 330,000 active | P48426; active means max response of -50% or lower; inconclusive means between -30% and -50%; inactive means -30% or higher; further: value at the top dose of about 77 µM; on the % scale 0 is the no-effect control and ±100 the full control effect
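Single end-point luminescence (ADP-Glo) quantified ADP from PI5P4Kalpha turnover; ATP 5 microM final, 1 h at RT, 0.1% CHAPS and 0.28 mM EGTA in HEPES pH 7.4.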
* hit, by the source's call; [ ] = remark or other dose. In the library only some 11% were active in any assay of this set; here they are far more common. Unless noted, the call rests on the fitted dose curve; in most records, active means well fitted inhibition curve with a large enough effect; inconclusive means small, poorly fitted or top-dose-only effect; inactive means no such curve, though single readings can be large or run the other way.

What do the screens show for `COc1ccc(C(=O)CC(=O)c2ccccc2)cc1`?
JMJD2A Tudor inh: 158%; HP1b binding inh: 269%; PI5P4K alpha inh: 5

How did CCOC(=O)C1CCN(Cc2cccc(Oc3ccc(Cl)cc3)c2)CC1 do in these assays?
G9a inh: inconclusive; JMJD2A Tudor inh: 28µM*; BAZ2B inh: inconclusive; HP1b binding inh: -30%; L3MBTL1 inh: 10%; PI5P4K alpha inh: 2

Results for CCN(CCCNC(=O)c1ccc(Sc2ccc(F)cc2)c(NC(C)=O)c1)c1ccccc1 ?
G9a inh: inconclusive; JMJD2A Tudor inh: 56µM*; BAZ2B inh: inconclusive; HP1b binding inh: -3%

What do the screens show for `CC(C)c1cc(-c2n[nH]c(=S)n2Cc2ccccc2)cs1`?
G9a inh: inconclusive; JMJD2A Tudor inh: -27%; BAZ2B inh: -12%; HP1b binding inh: 0%; L3MBTL1 inh: -7%

What do the screens show for `O=C(O)CCc1ccc(-c2cccs2)n1Cc1ccco1`?
G9a inh: inconclusive; JMJD2A Tudor inh: inconclusive; BAZ2B inh: 50µM*; HP1b binding inh: 5%

Results for O=c1ccc(/C=C/c2ccccc2)nn1Cc1ccc(F)cc1 ?
G9a inh: 86%; JMJD2A Tudor inh: 97%; BAZ2B inh: 52%; HP1b binding inh: 169%; L3MBTL1 inh: 40%; PI5P4K alpha inh: 1

Results for CSC1=C(C#N)C(c2ccccc2Cl)C2=C(N1)c1ccccc1C2=O (stereo not given) ?
G9a inh: 16µM*; JMJD2A Tudor inh: 32µM*; BAZ2B inh: -31%[57.1 µM]; HP1b binding inh: inconclusive; L3MBTL1 inh: 0%; PI5P4K alpha inh: -2

How did Cc1ccccc1COc1ccc(/C(O)=C2/C(=O)C(=O)N(CCCn3ccnc3)C2c2ccco2)cc1 (stereo not given) do in these assays?
G9a inh: 32µM*; JMJD2A Tudor inh: inconclusive; BAZ2B inh: -2%; HP1b binding inh: -3%; L3MBTL1 inh: -23%

What do the screens show for `CCCOc1cccc(C2C(C(=O)c3ccc(C)o3)=C(O)C(=O)N2CCN2CCOCC2)c1` (stereo not given)?
G9a inh: 45µM*; JMJD2A Tudor inh: -1%; BAZ2B inh: -33%; HP1b binding inh: 47%; PI5P4K alpha inh: -5

How did Nc1ccc2nc(CCCCCCCCc3nc4ccc(N)cc4[nH]3)[nH]c2c1 do in these assays?
G9a inh: 32µM*; JMJD2A Tudor inh: 50µM*; BAZ2B inh: 22µM*; HP1b binding inh: 4%; L3MBTL1 inh: -18%; PI5P4K alpha inh: -5

What do the screens show for `CSc1nsc(SC)c1C(=O)Nc1ccc(Cl)cc1`?
JMJD2A Tudor inh: 3%; BAZ2B inh: -2%; HP1b binding inh: 39%; L3MBTL1 inh: 6%; PI5P4K alpha inh: 0

How did COc1ccc(/C=C2\SC(=S)N(CCCC(=O)N3CCN(C)CC3)C2=O)cc1OC do in these assays?
JMJD2A Tudor inh: -3%; HP1b binding inh: 21%; PI5P4K alpha inh: -1

How did COC(=O)c1ccc(CSc2nc3ccccc3c(=O)n2Cc2ccco2)o1 do in these assays?
G9a inh: 40µM*; JMJD2A Tudor inh: -35%; BAZ2B inh: -5%; HP1b binding inh: 8%; L3MBTL1 inh: -11%

Results for Fc1ccccc1Cn1c2[n+](c3ccc(C(F)(F)F)cc31)CCCCC2 ?
G9a inh: inconclusive; JMJD2A Tudor inh: inconclusive; HP1b binding inh: 33%; L3MBTL1 inh: 5%; PI5P4K alpha inh: -6

What do the screens show for `COc1ccccc1OCC(=O)Nc1nnc(-c2ccco2)s1`?
G9a inh: inconclusive; JMJD2A Tudor inh: inconclusive; BAZ2B inh: inconclusive; HP1b binding inh: 20%; L3MBTL1 inh: -12%; PI5P4K alpha inh: -21

How did Cc1nc2cnc(N(C)C)nc2n(C[C@H]2CCCO2)c1=O do in these assays?
G9a inh: 4%[0.501 µM]

What do the screens show for `Cc1ccc(N2C(=O)N(CC(=O)N3CCc4ccccc43)C(=O)C2C)cc1` (stereo not given)?
PI5P4K alpha inh: 1

How did Nc1cc2c(cc1[N+](=O)[O-])OCCO2 do in these assays?
G9a inh: 10%[59 µM]; JMJD2A Tudor inh: -19%; BAZ2B inh: -6%; HP1b binding inh: 13%; L3MBTL1 inh: -4%; PI5P4K alpha inh: -7

Results for COc1ccc(-c2nc(C#N)c(N3CCN(C(=O)c4ccco4)CC3)o2)cc1OC ?
G9a inh: -4%; JMJD2A Tudor inh: -2%; BAZ2B inh: 0%; HP1b binding inh: 4%[57 µM]; PI5P4K alpha inh: -3

Results for O=C(CCc1c[nH]c2ccccc12)N1CCN(c2ccc(O)cc2)CC1 ?
G9a inh: 35µM*; JMJD2A Tudor inh: -14%[11.4 µM]; BAZ2B inh: -16%; HP1b binding inh: inconclusive; L3MBTL1 inh: -21%; PI5P4K alpha inh: 3

Results for O=C(Nc1ccc(N2CCOCC2)cc1)C1CCN(S(=O)(=O)c2ccc3c(c2)OCCO3)CC1 ?
G9a inh: -40%; JMJD2A Tudor inh: -3%; BAZ2B inh: -17%; HP1b binding inh: 31%; L3MBTL1 inh: 1%; PI5P4K alpha inh: 2

How did N#Cc1c(N2CCCC(O)C2)nc(N)c2c(N)nc3c(c12)CC(=O)N3C12CC3CC(CC(C3)C1)C2 (stereo not given) do in these assays?
G9a inh: inconclusive; JMJD2A Tudor inh: 56µM*; BAZ2B inh: inconclusive; HP1b binding inh: inconclusive; L3MBTL1 inh: inconclusive

How did C=CCn1c(C)cc(C(=O)CN2C(=O)NC3(CCCc4ccccc43)C2=O)c1C (stereo not given) do in these assays?
G9a inh: 45µM*; JMJD2A Tudor inh: inconclusive; BAZ2B inh: inconclusive; HP1b binding inh: inconclusive; PI5P4K alpha inh: -1

How did CCn1c(SCc2ccccc2)nnc1C1CCN(S(=O)(=O)c2ccc(OC)cc2)CC1 do in these assays?
JMJD2A Tudor inh: -6%; BAZ2B inh: -26%; HP1b binding inh: 21%; L3MBTL1 inh: -2%; PI5P4K alpha inh: -3

Results for COc1ccc(NC(=O)c2ccc3oc(=O)c(S(=O)(=O)c4ccc(C)cc4)cc3c2)cc1OC ?
G9a inh: 7%[59 µM]; JMJD2A Tudor inh: -19%; BAZ2B inh: -19%; HP1b binding inh: 7%

What do the screens show for `S=C(NCCCc1cnc[nH]1)NCCCN(Cc1ccc(Cl)cc1)c1ccc(Br)cn1`?
JMJD2A Tudor inh: 50µM*

What do the screens show for `CCNc1ccc(C(=O)OCC)cc1NC(=O)c1cccc(N(C)C)c1`?
G9a inh: 50µM*; JMJD2A Tudor inh: inconclusive; BAZ2B inh: inconclusive; HP1b binding inh: -18%; L3MBTL1 inh: -10%

What do the screens show for `CC(=O)Nc1cccc(C(=O)OCC(=O)NC(=O)C2CCCCC2)c1`?
JMJD2A Tudor inh: -6%; HP1b binding inh: 61%

Results for Cc1ccc(-c2nc3ccccc3[nH]2)cc1NC(=O)/C=C/c1ccco1 ?
G9a inh: -6%[2.33 µM]; JMJD2A Tudor inh: inconclusive; BAZ2B inh: 50µM*; HP1b binding inh: -21%; L3MBTL1 inh: inconclusive

Results for Clc1ccc(-c2nc3n(n2)Cc2ccccc2-3)cc1 ?
G9a inh: inconclusive; JMJD2A Tudor inh: inconclusive; BAZ2B inh: 5%; HP1b binding inh: 120%; L3MBTL1 inh: -8%; PI5P4K alpha inh: -1
